# Measurements: PubChem BioAssay (NCATS)
# Inconclusive results are not listed. Active and inactive are the calls of the source. Unless noted, calls follow the shape of the dose curve; as a rule, active = well fitted curve in the direction sought with a large enough effect; inconclusive = small, poorly fitted or top-dose-only effect, or another doubt; inactive = no such curve, though single readings can be large; an effect the other way counts as inactive or inconclusive.
# Assays:
# [1] = qHTS drug screen for cell cycle checkpoint inhibitors in PARPi-resistant BRCA-mutant ovarian cancer cell lines. (AID 1963452; calls by dose curve; also: potency is read from the fitted curve at half-maximal effect); details: PEO1/OlaR viability, CellTiter-Glo luminescence, 96 h; for Z-AUC: stronger effect = lower value
# Procedure, shortened: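 PEO1, PEO4 and PEO1/OlaR ovarian cancer cells, 600 per well, exposed 96 h at 37C to a dilution series. Viability read by CellTiter-Glo luminescence, normalized to DMSO and empty wells; activity summarized as Z-AUC.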
# [2] = qHTS Counterscreen for compound interference against the NCATS DSHEA and TCM libraries (AID 1919978); details: firefly luciferase detection reagent interference, luminescence;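 also: compounds preincubated with 1 µM D-luciferin or buffer before detection reagent; % of control where 0% means no effect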
# Procedure, shortened: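 Interference check: test samples were incubated with D-luciferin (final 1 uM) or buffer only for 15 min, room temperature, in a qHTS titration up to 39.8 uM, then developed with detection reagent and read by luminescence.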
# [3] = Dual reporter qHTS for agonist of Pregnane X Receptor (hPXR) against the NCATS DSHEA and TCM libraries: Fluorescence readout (AID 1920058); details: PXR dual reporter cells; series mostly up to 40 µM; also: 0% is about no effect
# Procedure, shortened: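 Cells were plated at 2000 per well and allowed to attach for 5 h. Test substances were pinned in and incubated roughly 24 h. CellTiter-Fluor was then added and fluorescence measured after 1 h.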
# [4] = target: Nuclear receptor subfamily 1 group I member 2 (Homo sapiens) (UniProt O75469); experiment: Dual reporter qHTS for agonist of Pregnane X Receptor (hPXR) against the NCATS DSHEA and TCM libraries: Luminescence readout (AID 1920059); details: hPXR dual reporter cells, luciferase luminescence agonist; series mostly up to 40 µM; also: 0% is about no effect
# Procedure, shortened: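 Luminescent PXR reporter read (ONE-Glo) after a CellTiter-Fluor viability read, following 24 h, 37C treatment of HepG2 cells stably carrying hPXR-Luc.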
# [5] = target: Nuclear receptor subfamily 1 group I member 2 (Homo sapiens) (UniProt O75469); experiment: Dual reporter qHTS for antagonist of Pregnane X Receptor (hPXR) against the NCATS DSHEA and TCM libraries: Luminescence Readout (AID 1920060); details: hPXR dual reporter cells, luciferase luminescence, antagonist mode; series mostly up to 40 µM;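 also: HepG2 cells carrying hPXR luciferase reporter stimulated with rifampicin at 2 µM; 0% is about no effect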
# Procedure, shortened: (§1)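 Antagonist mode: rifampicin 2 uM final co-added with compounds to hPXR-LucHepG2 cells for 24 h at 37C. Viability by CellTiter-Fluor, Ex/Em 405/540 nm, 1 h; reporter by ONE-Glo luminescence.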
# [6] = Dual reporter qHTS for antagonist of Pregnane X Receptor (hPXR) against the NCATS DSHEA and TCM libraries: Fluorescence Readout (AID 1920061); details: PXR dual reporter cells, antagonist mode; series mostly up to 40 µM; also: 0% is about no effect
# Procedure, shortened: as §1
# [7] = qHTS for identification of novel therapeutic agents for treatment of microphthalmiaassociated transcription factor (MiT) renal cell carcinoma (RCC) (AID 1963991); details: CellTiter-Glo, 48 h, stronger effect = lower value
# Procedure, shortened: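 Three TFE3-fusion RCC cell lines (UOK109, UOK124, UOK145), 500 cells/well, were exposed to the 1912-compound MIPE 4.0 library for 48 hours at 37 C. Viability was read by CellTiter-Glo luminescence, normalised to DMSO (100%) and empty wells (0%), with 11-concentration curve fits.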
# [8] = qHTS profiling for inhibitors of Plasmodium falciparum proliferation (AID 504749);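 also: 0% = DMSO vehicle and full inhibition = artemisinin control; nearly all actives have a fitted effect of over 60% in size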; details: P. falciparum in erythrocytes, SYBR Green DNA, 72 h, at 28.7 µM (top of the series)
# Procedure, shortened: (§2)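 SYBR Green fluorescence of parasite DNA, read after lysis and overnight dark incubation, measured growth over 72 h in erythrocyte culture at 0.3% parasitemia and 2.5% hematocrit. Data normalised to DMSO and 0.29 uM artemisinin, with plate-drift correction.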
# 3D7 = experiment: as above; details: P. falciparum in erythrocytes, SYBR Green DNA, 72 h; series mostly up to 28.7 µM
# Procedure, shortened: as §2
# 7G8 = experiment: as above; details: P. falciparum in erythrocytes, SYBR Green DNA, 72 h; series mostly up to 28.7 µM
# Procedure, shortened: as §2
# AA1029 = experiment: as above; details: P. falciparum in erythrocytes, SYBR Green DNA, 72 h; series mostly up to 28.7 µM
# Procedure, shortened: as §2
# AS120 = experiment: as above; details: P. falciparum in erythrocytes, SYBR Green DNA, 72 h; series mostly up to 28.7 µM
# Procedure, shortened: as §2
# ATS189 = experiment: as above; details: P. falciparum in erythrocytes, SYBR Green DNA, 72 h; series mostly up to 28.7 µM
# Procedure, shortened: as §2
# ATS95 = experiment: as above; details: P. falciparum in erythrocytes, SYBR Green DNA, 72 h; series mostly up to 28.7 µM
# Procedure, shortened: as §2
# C2A = experiment: as above; details: P. falciparum in erythrocytes, SYBR Green DNA, 72 h; series mostly up to 28.7 µM
# Procedure, shortened: as §2
# CP185 = experiment: as above; details: P. falciparum in erythrocytes, SYBR Green DNA, 72 h; series mostly up to 28.7 µM
# Procedure, shortened: as §2
# CP191 = experiment: as above; details: P. falciparum in erythrocytes, SYBR Green DNA, 72 h; series mostly up to 28.7 µM
# Procedure, shortened: as §2
# CP192 = experiment: as above; details: P. falciparum in erythrocytes, SYBR Green DNA, 72 h; series mostly up to 28.7 µM
# Procedure, shortened: as §2
# CP194 = experiment: as above; details: P. falciparum in erythrocytes, SYBR Green DNA, 72 h; series mostly up to 28.7 µM
# Procedure, shortened: as §2
# CP201 = experiment: as above; details: P. falciparum in erythrocytes, SYBR Green DNA, 72 h; series mostly up to 28.7 µM
# Procedure, shortened: as §2
# [9] = measured here: PEO1 parental Z-AUC
# Chain of Nuclear receptor subfamily 1 group I member 2 (Homo sapiens) (O75469 whole entry, looked up): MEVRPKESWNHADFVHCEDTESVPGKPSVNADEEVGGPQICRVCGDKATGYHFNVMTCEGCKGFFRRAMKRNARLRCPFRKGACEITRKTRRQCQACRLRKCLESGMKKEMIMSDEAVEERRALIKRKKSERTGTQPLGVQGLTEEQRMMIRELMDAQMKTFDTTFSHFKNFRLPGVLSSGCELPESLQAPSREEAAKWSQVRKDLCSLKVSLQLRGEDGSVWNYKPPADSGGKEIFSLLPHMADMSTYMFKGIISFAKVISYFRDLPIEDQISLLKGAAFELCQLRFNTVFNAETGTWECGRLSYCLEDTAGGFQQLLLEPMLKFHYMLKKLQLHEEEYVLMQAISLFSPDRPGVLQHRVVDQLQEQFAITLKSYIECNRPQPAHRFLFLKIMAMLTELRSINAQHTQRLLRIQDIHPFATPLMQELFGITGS
compound,measurement,setting,value
COc1c(Cl)cc2c([nH]c3cnccc32)c1NC(=O)c1cccnc1C,Z-AUC,[1],1.1 (inactive)
same,Z-AUC,[1]; [9],0.859
same,Z-AUC,[1]; measured here: PEO4 Z-AUC,0.857
CO[C@@H]1[C@H](N(C)C(=O)c2ccccc2)C[C@H]2O[C@]1(C)n1c3ccccc3c3c4c(c5c6ccccc6n2c5c31)C(=O)NC4,Potency,[1],1.55 µM (active)
same,Z-AUC,[1]; [9],-1.27
same,Z-AUC,[1]; measured here: PEO4 Z-AUC,-1.21
CS(=O)(=O)c1cccc(CNc2nc(Nc3ccc4c(c3)CCC(=O)N4)ncc2C(F)(F)F)c1,Z-AUC,[1],-0.784 (inactive)
same,Z-AUC,[1]; [9],-1.23
same,Z-AUC,[1]; measured here: PEO4 Z-AUC,-1.25
CC1(C)CNc2cc(NC(=O)c3cccnc3NCc3ccncc3)ccc21,Z-AUC,[1],1.35 (inactive)
same,Z-AUC,[1]; [9],0.457
same,Z-AUC,[1]; measured here: PEO4 Z-AUC,0.272
CN([C@@H](Cc1ccc(OS(=O)(=O)c2cccc3cnccc23)cc1)C(=O)N1CCN(c2ccccc2)CC1)S(=O)(=O)c1cccc2cnccc12,Z-AUC,[1],1.57 (inactive)
same,Z-AUC,[1]; [9],1.54
same,Z-AUC,[1]; measured here: PEO4 Z-AUC,1.7
C[C@H](NC(=O)Cc1cc(F)cc(F)c1)C(=O)N[C@@H]1C(=O)N(C)c2ccccc2-c2ccccc21,Z-AUC,[1],-0.379 (inactive)
same,Z-AUC,[1]; [9],-0.57
same,Z-AUC,[1]; measured here: PEO4 Z-AUC,-0.563
Cc1ccc(-n2nc(C(C)(C)C)cc2NC(=O)Nc2ccc(OCCN3CCOCC3)c3ccccc23)cc1,Z-AUC,[1],0.154 (inactive)
same,Z-AUC,[1]; [9],0.786
same,Z-AUC,[1]; measured here: PEO4 Z-AUC,0.35
OCCC#Cc1nc(-c2ccc(F)cc2)c(-c2ccncc2)n1CCCc1ccccc1,Z-AUC,[1],1.23 (inactive)
same,Z-AUC,[1]; [9],0.482
same,Z-AUC,[1]; measured here: PEO4 Z-AUC,0.663
CNC(=O)c1ccccc1Sc1ccc2c(/C=C/c3ccccn3)n[nH]c2c1,Z-AUC,[1],0.578 (inactive)
same,Z-AUC,[1]; [9],0.269
same,Z-AUC,[1]; measured here: PEO4 Z-AUC,0.241
O=C1[C@H](Cc2ccc(O)cc2)N2C(=O)CCN(C(=O)NCc3ccccc3)[C@H]2CN1Cc1cccc2ccccc12,Z-AUC,[1],0.428 (inactive)
same,Z-AUC,[1]; [9],0.318
same,Z-AUC,[1]; measured here: PEO4 Z-AUC,0.0223
CN(C)c1ccc(C2Nc3ccc4ccccc4c3C3=C2C(=O)CC(C)(C)C3)cc1Br (stereo unspecified),Z-AUC,[1],-0.197 (inactive)
same,Z-AUC,[1]; [9],-0.276
same,Z-AUC,[1]; measured here: PEO4 Z-AUC,0.333
O=C(Nc1ccc(F)c(C(F)(F)F)c1)Nc1nnc(-c2ccncc2)s1,Z-AUC,[1],-0.226 (inactive)
same,Z-AUC,[1]; [9],-0.821
same,Z-AUC,[1]; measured here: PEO4 Z-AUC,-0.018
CCN(c1ccccc1)c1cc(NC)[n+](C)c(C)n1,Z-AUC,[1],1.35 (inactive)
same,Z-AUC,[1]; [9],1.27
same,Z-AUC,[1]; measured here: PEO4 Z-AUC,1.04
CCn1c(-c2nonc2N)nc2c(C#CC(C)(C)O)ncc(OC[C@H]3CCCNC3)c21,Z-AUC,[1],1.22 (inactive)
same,Z-AUC,[1]; [9],0.92
same,Z-AUC,[1]; measured here: PEO4 Z-AUC,1.41
CN(C)C(=O)c1ccc(S(=O)(=O)c2ccc(NC(=O)[C@@](C)(O)C(F)(F)F)c(Cl)c2)cc1,Z-AUC,[1],0.422 (inactive)
same,Z-AUC,[1]; [9],-0.221
same,Z-AUC,[1]; measured here: PEO4 Z-AUC,0.763
Cc1cccc(-c2[nH]c(C(C)(C)C)nc2-c2ccc3nccnc3c2)n1,Z-AUC,[1],0.914 (inactive)
same,Z-AUC,[1]; [9],0.697
same,Z-AUC,[1]; measured here: PEO4 Z-AUC,0.424
Cc1cc(Nc2nc(N[C@@H](C)c3ncc(F)cn3)ncc2Cl)n[nH]1,Potency,[1],12.3 µM (active)
same,Z-AUC,[1]; [9],-1.18
same,Z-AUC,[1]; measured here: PEO4 Z-AUC,-1.3
NC(=O)c1cnccn1,max response,[2],0.688% (inactive)
same,outcome,[3],inactive
same,outcome,[4],inactive
same,outcome,[5],inactive
same,outcome,[6],inactive
same,Z-AUC,[1],0.616 (inactive)
same,Z-AUC,[1]; [9],0.733
same,Z-AUC,[1]; measured here: PEO4 Z-AUC,0.41
same,z-score,"[7]; TFE3-RCC UOK109 viability, measured here: UOK109 Z-AUC",0.906
same,z-score,"[7]; TFE3-RCC viability, measured here: UOK124 Z-AUC",0.826
same,z-score,"[7]; TFE3-RCC viability, measured here: UOK145 Z-AUC",0.673
same,"activity, negative = inhibition",[8]; parasite line A,13.8% (inactive)
same,"activity, negative = inhibition",[8]; parasite line B,12.8% (inactive)
same,Potency,3D7,inactive
same,Potency,7G8,inactive
same,Potency,AA1029,inactive
same,Potency,AS120,inactive
same,Potency,ATS189,inactive
same,Potency,ATS95,inactive
same,Potency,C2A,inactive
same,Potency,CP185,inactive
same,Potency,CP191,inactive
same,Potency,CP192,inactive
same,Potency,CP194,inactive
same,outcome,CP201,inactive
